According to PubChem BioAssay (NCATS):
Results filed as inconclusive are left out. A call without a number means that no potency is given here. Values without a mark were called inactive. The source made the active and inactive calls. The call rests on the fitted dose curve; in most records, active means well fitted activation curve with a large enough effect; inconclusive means small, poorly fitted or top-dose-only effect; inactive means flat fitted curve, though single readings scatter.

Experiment: Primary redox qHTS assay for identification of artifact compounds. (AID 1845223)
Settings: Amplex Red/HRP redox cycling with DTT, fluorescence; series mostly up to 53.8 µM
Method in brief: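 Redox-cycling detection via DTT (250 uM final) oxidation coupled to Amplex Red (25 uM)/HRP (250 mU/mL) in HBSS. 15 min preincubation plus 30 min after DTT, room temperature. Ex/Em 525/598 nm; 4-parameter Hill fit against DMSO and 10 uM DA3003.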

Row | Compound | redox activity (% of DA3003) | Potency
1 | CNC(=O)[C@H]1O[C@@H](n2cnc3c(NCc4ccc(N)c(I)c4)ncnc32)[C@H](O)[C@@H]1O | 1.11% [at 11.5 µM] | –
2 | CC1(CCC(=O)O)C(=O)C=CC23CC4CC(OC4(C)C2O)C13 (configuration not stated) | – | inactive
3 | COc1cc(N2CCC(O)CC2)ccc1Nc1cc(Nc2ccccc2S(=O)(=O)C(C)C)c2cc[nH]c2n1 | – | inactive
4 | COC1C=C([C@@H]2CC=C3[C@@]4(C)C(CC[C@]32C)[C@@]2(C)C=CC(=O)C(C)(C)C2C[C@H]4OC(C)=O)C(=O)O1 (some centres not stated) | – | inactive
5 | OCCc1ccc(O[C@@H]2O[C@H](CO)[C@@H](O)[C@H](O)[C@H]2O)c(O)c1 | – | inactive
6 | C[C@@H]1CCC2C(C)(C)[C@H](O)CC[C@]2(C)[C@@]12Cc1c(O)cc3c(c1O2)CN(CCO)C3=O (some centres not stated) | – | inactive
7 | CC1(O)CCC2C(C(=O)O)=COC(OC3OC(CO)C(O)C(O)C3OC(=O)/C=C/c3ccc(O)cc3)C21 (configuration not stated) | – | inactive
8 | N[C@H]1C[C@H]1c1ccc(-c2cccc(O)c2)cc1 | – | inactive
9 | C=CCc1ccc(O[C@@H]2O[C@H](CO[C@@H]3O[C@@H](C)[C@H](O)[C@@H](O)[C@H]3O)[C@@H](O)[C@H](O)[C@H]2O)cc1 | – | inactive
10 | CC(=O)OC1C(O)CC(O[C@@H]2O[C@H](CO)[C@@H](O)[C@H](O)[C@H]2O)C2CCC3C(=O)OC(c4ccoc4)CC3(C)C21 (some centres not stated) | – | inactive
11 | COC1CC(=O)C23C(=O)NC(CC(C)C)C2C(C)C(C)=CC3/C=C(\C)CCC1O (configuration not stated) | – | inactive
12 | C[C@@H]1C(=O)O[C@H]2CC34[C@H]5C[C@@H](C(C)(C)C)C36[C@@H](OC(=O)[C@@H]6O)O[C@@]4(C(=O)O5)[C@]21O (some centres not stated) | – | inactive
